In all, about 5,500 compounds went through this assay and about 2,000 (36%) were called active. Inconclusive results (about 18%) are left out. Cut-off read from the data, not from the text of the source: active = normalized growth mostly below about 0.91 (no sharp cut-off); inconclusive = no clear call, values can overlap the other calls; inactive = mostly above about 0.92. The list shows a part of the results.
Assay: chemical genetic growth profiling, strain panel (AID 1159580);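 note: tested at 20 µM; growth read once vehicle control cultures reached saturation at 30 °C; 1 = growth at the plate median or of vehicle wells; lower values mean less growth of the strain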
Settings: S. cerevisiae deletion strains, growth OD

Measured: normalized growth

CC(CC(C(N)=O)(c1ccccc1)c1ccccc1)N(C)C (stereo not given)
inactive: locus YAL021C, strain ccr4, active compounds read low 0.952 | locus YAL026C, strain drs2, active compounds read low 0.977 | locus YAL030W, strain snc1, active compounds read low 0.996 | locus YBL061C, strain skt5, active compounds read low 0.983 | locus YBR009C, strain hhf1, active compounds read low 0.988 | locus YBR023C, strain chs3, active compounds read low 0.949 | locus YBR171W, strain sec66, active compounds read low 0.967 | locus YBR231C, strain swc5, active compounds read low 0.994 | locus YBR279W, strain paf1, active compounds read low 0.995 | locus YCL011C, strain gbp2, active compounds read low 0.963 | locus YCL016C, strain dcc1, active compounds read low 0.989 | locus YCL061C, strain MRC1, active compounds read low 0.981 | locus YCL069W, strain vba3, active compounds read low 0.976 | locus YCR088W, strain abp1, active compounds read low 0.973 | locus YDL005C, strain med2, active compounds read low 0.989 | locus YDL040C, strain nat1, active compounds read low 0.996 | locus YDR001C, strain nth1, active compounds read low 0.974 | locus YDR069C, strain doa4, active compounds read low 0.973 | locus YDR137W, strain rgp1, active compounds read low 0.968 | locus YDR159W, strain sac3, active compounds read low 0.981 | locus YDR195W, strain ref2 0.981 | locus YDR297W, strain sur2, active compounds read low 0.983 | locus YDR334W, strain swr1, active compounds read low 0.942 | locus YDR335W, strain msn5, active compounds read low 0.978 | locus YDR392W, strain spt3, active compounds read low 0.958 | locus YEL003W, strain gim4, active compounds read low 0.982 | locus YEL037C, strain rad23, active compounds read low 0.939 | locus YEL061C, strain CIN8 (second series), active compounds read low 0.982 | locus YER015W, strain faa2, active compounds read low 1.01 | locus YER016W, strain bim1, active compounds read low 0.982 | locus YER111C, strain swi4, active compounds read low 0.994 | locus YER155C, strain BEM2 (second series), active compounds read low 0.985 | locus YFR010W, strain ubp6, active compounds read low 0.964 | locus YGL167C, strain pmr1, active compounds read low 0.988 | locus YGL173C, strain kem1, active compounds read low 0.975 | locus YGL227W, strain vid30, active compounds read low 0.989 | locus YGL240W, strain doc1, active compounds read low 0.981 | locus YGL253W, strain hxk2, active compounds read low 0.937 | locus YHR013C, strain ard1, active compounds read low 0.951 | locus YHR027C, strain rpn1, active compounds read low 0.978 | locus YHR030C, strain SLT2, active compounds read low 1.02 | locus YHR079C, strain IRE1, active compounds read low 1.02 | locus YHR142W, strain chs7, active compounds read low 0.957 | locus YJL092W, strain hpr5, active compounds read low 0.969 | locus YJL095W, strain BCK1 (second series), active compounds read low 0.983 | locus YJL095W, strain BCK1, active compounds read low 0.992 | locus YJL115W, strain asf1, active compounds read low 0.962 | locus YJL129C, strain trk1, active compounds read low 0.952 | locus YJL154C, strain vps35, active compounds read low 0.984 | locus YJL164C, strain tpk1, active compounds read low 0.974 | locus YJL166W, strain qcr8, active compounds read low 0.987 | locus YJL187C, strain SWE1, active compounds read low 0.984 | locus YJR066W, strain TOR1, active compounds read low 0.969 | locus YKL160W, strain elf1, active compounds read low 0.978 | locus YKR026C, strain gcn3, active compounds read low 0.979 | locus YKR091W, strain srl3, active compounds read low 0.987 | locus YLL001W, strain dnm1, active compounds read low 0.994 | locus YLL026W, active compounds read low 0.986 | locus YLL041C, strain sdh2, active compounds read low 0.979 | locus YLR027C, strain aat2, active compounds read low 0.989 | locus YLR113W, strain HOG1, active compounds read low 0.999 | locus YLR221C, strain rsa3, active compounds read low 0.979 | locus YLR258W, strain gsy2, active compounds read low 0.978 | locus YLR262C, strain YPT6 (second series), active compounds read low 0.977 | locus YLR320W, strain mms22, active compounds read low 0.992 | locus YLR342W, strain FKS1, active compounds read low 0.986 | locus YLR357W, strain rsc2, active compounds read low 0.992 | locus YLR370C, strain arc18, active compounds read low 0.984 | locus YLR384C, strain iki3, active compounds read low 0.994 | locus YML120C, strain ndi1, active compounds read low 0.97 | locus YMR058W, strain fet3, active compounds read low 0.967 | locus YMR125W, strain sto1, active compounds read low 0.995 | locus YMR129W, active compounds read low 0.972 | locus YMR205C, strain PFK2, active compounds read low 0.965 | locus YMR231W, strain pep5, active compounds read low 0.983 | locus YNL071W, strain lat1, active compounds read low 0.979 | locus YNL183C, strain NPR1, active compounds read low 0.973 | locus YNL209W, strain ssb2, active compounds read low 0.983 | locus YNL248C, strain rpa49, active compounds read low 0.941 | locus YNL322C, strain KRE1 (second series), active compounds read low 0.983 | locus YNR049C, strain mso1, active compounds read low 0.976 | locus YOR001W, strain rrp6, active compounds read low 0.959 | locus YOR070C, strain gyp1, active compounds read low 0.99 | locus YOR080W, strain dia2, active compounds read low 0.971 | locus YOR083W, strain WHI5, active compounds read low 0.973 | locus YOR106W, strain vam3, active compounds read low 0.982 | locus YOR231W, strain MKK1, active compounds read low 1.04 | locus YOR265W, strain rbl2, active compounds read low 0.991 | locus YOR270C, strain vph1, active compounds read low 0.954 | locus YOR290C, strain snf2, active compounds read low 0.988 | locus YPL051W, strain arl3, active compounds read low 0.996 | locus YPL078C, strain atp4, active compounds read low 0.94 | locus YPL106C, strain sse1, active compounds read low 0.968 | locus YPL240C, strain hsp82, active compounds read low 0.967 | locus YPL256C, strain CLN2, active compounds read low 1.03

From PubChem BioAssay AID1159580 (chemical genetic matrix, 2015)
